# Bioassay records: PubChem BioAssay, National Center for Advancing Translational Sciences (NCATS)
# Most compounds without a hit are left out; they make up all but 8.3% or so of the library.
# Giardia FBPA inh: qHTS Assay for Inhibitors of Fructose-1,6-bisphosphate Aldolase from Giardia Lamblia; 290,000 tested, 0.71% active; Potency, µM (doses to about 59.6 µM), without a hit: at the top dose activity, negative = inhibition, hits mostly inhibitors; AID 2451, 2010; purified Giardia FBPA; A8B2U2; also: potency is read from the fitted curve at half-maximal effect; nearly all actives have a fitted effect of over 55% in size
# Target sequence (A8B2U2 whole entry, looked up): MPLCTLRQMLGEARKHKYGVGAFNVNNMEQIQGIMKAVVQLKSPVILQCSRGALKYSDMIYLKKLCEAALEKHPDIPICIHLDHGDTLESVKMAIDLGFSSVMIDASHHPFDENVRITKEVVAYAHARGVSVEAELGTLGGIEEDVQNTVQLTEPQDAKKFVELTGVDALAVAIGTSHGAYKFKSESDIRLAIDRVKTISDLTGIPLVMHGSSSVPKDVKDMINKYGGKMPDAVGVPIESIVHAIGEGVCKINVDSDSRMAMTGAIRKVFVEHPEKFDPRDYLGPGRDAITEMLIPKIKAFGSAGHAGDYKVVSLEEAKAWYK
#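 40 nM FBPA preincubated 10 min at RT with compound (up to 57.5 uM final), then substrate plus GAPDH/TPI/NAD/arsenate coupling and diaphorase/resazurin added. Fluorescence read after 20 min at RT, 525/598 nm.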
# Lassa entry inh: qHTS for Inhibitors of binding or entry into cells for Lassa Virus. Potency, µM (doses to about 37.9 µM), inactives show at the top dose activity change, negative = inhibition, usual class: inhibitors. AID 540256, 2011. 300,000 tested, 1.2% active. Lassa virus pseudotype entry inhibition, cell reporter; calls by dose curve; tested in HEK293 cells; also: potency is read from the fitted curve at half-maximal effect; nearly all actives have a fitted effect of over 50% in size
# HCMV antiviral: qHTS Assay for inhibitors of the human cytomegalovirus (HCMV). HFF cells, HCMV-luciferase reporter, 72 h; stronger effect = lower value. activity change, negative = inhibition, % at 57.5 µM. 410,000 tested, 4.5% active; in the data active = activity change below about -60%; inconclusive = no clear call, values can overlap the other calls; inactive = above about -39%
#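 Compounds were evaluated in HFFs infected with an HCMV luciferase reporter virus (MOI 1 PFU/cell). Luciferase in lysates collected 72 h post infection served as the replication measure.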
# HCV inh: qHTS Assay for Inhibitors of Hepatitis C Virus (HCV). Huh7.5.1 HCVcc-Cre infection, luciferase reporter, 44 h. Potency, µM (series often up to 41.8 µM), without a hit: at the top dose activity change, negative = inhibition, most hits filed as inhibitors. 340,000 tested, 3.4% active; also: potency is read from the fitted curve at half-maximal effect
#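 A cell-based infection assay in which seeded cells (1,000 per well) receive test compound after 4 h, are inoculated with HCVcc-Cre at approximately 0.5 moi, and are incubated 44 h before luminescence detection.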
# FMDV antiviral: High Throughput Screening for Foot and Mouth Disease Virus Antivirals. FMDV antiviral cell-based qHTS. Potency, µM (titrated, usually from 57.9 µM), for the others: at the top dose activity change, negative = inhibition, actives largely listed as inhibitors. 410,000 tested, 1.2% active; calls by dose curve; tested in HEK293T cells; also: read-out not given here; potency is read from the fitted curve at half-maximal effect; nearly all actives have a fitted effect of over 45% in size
# MARV entry inh: qHTS for inhibitors of binding or entry into cells for Marburg Virus. Potency, µM (highest dose often 37.8 µM), for inactives: top-dose activity change, negative = inhibition, most hits filed as inhibitors. AID 540276, 2011. Marburg virus pseudotyped entry inhibition, cell reporter. 300,000 tested, 1.8% active; calls by dose curve; tested in HEK293 cells; also: potency is read from the fitted curve at half-maximal effect
# * hit, by the source's call; u = inconclusive; x = no result shown; + = active, no number; ! = repeats disagree; [ ] = dose if it differs, or a comment. Unless noted, calls follow the shape of the dose curve; as a rule, active = well fitted curve in the direction sought with a large enough effect; inconclusive = small, poorly fitted or top-dose-only effect, or another doubt; inactive = no such curve, though single readings can be large; an effect the other way counts as inactive or inconclusive. % is scaled to controls: 0 for no effect and ±100 for the full control effect.
SMILES,Giardia FBPA inh,Lassa entry inh,HCMV antiviral,HCV inh,FMDV antiviral,MARV entry inh
CN(C)CCNc1ncnc2c1sc1nc(-c3ccccc3)c3c(c12)CCCC3,11%,u,-68*,u,u,10µM*
O=C1c2[nH]nc(-c3ccccc3O)c2C(c2cccc(Cl)c2)N1Cc1ccco1 (centres undefined),-8%,u,14,13µM*,u,13µM*
COc1ccc(CC(=O)NNc2ncnc3c2cnn3-c2ccccc2)cc1,9%,5.2µM*,-7,-27%,-9%,24%
CCN(CC)C(=O)c1sc2c(c1C)c(=O)n(CCc1ccccc1)c(=O)n2Cc1ccc(C)cc1,x,-24%[46.1 µM],-20,x,u,x
COc1ccc(S(=O)(=O)N2CCN(c3cc(-c4ccccc4)nc4ncnn34)CC2)cc1,0%,u,-73*,10µM*,u,u
COc1ccc(-c2nc(CSCC(=O)N3CCN(c4cccc(C)c4)C(C)C3)c(C)o2)cc1OC (centres undefined),-22%,u,-18,10µM*,u,u
COc1cccc(C(=O)NCCc2csc3nc(-c4ccccc4F)nn23)c1OC,x,-13%[46.1 µM],7,x,0%,x
O=C(CCCn1c(=O)oc2ccccc21)N1CCc2ccccc2C1,3%,6%,93,11%,41%,10%[46.1 µM]
O=C(NCCc1ccccn1)C1CC12CCN(C(=O)c1ccc(F)cc1Cl)CC2 (centres undefined),x,x,x,x,0%,x
Cc1onc(-c2ccccc2)c1C(=O)NC(=S)NNC(=O)c1ccc(O)cc1O,u,2.5µM*,-95*,u,-14%,u
COc1ccc(C=CC2=C[C@]3(C)C[C@]2(C)[C@H](c2ccc(OC)cc2)CC3=O)cc1,x,x,x,x,x,4%[14.2 µM]
CCc1cccc(C)c1NC(=O)C(CC)n1nc(C)c2c(C)n(-c3ccccc3)nc2c1=O (centres undefined),x,18%[46.1 µM],-2,x,12%,x
Cc1cc(C(=O)CCl)c(C)n1CCc1ccccc1,u,u,-100*,8.9µM*,28µM*,u
CCCCOc1ccccc1NC(=O)Cn1c(-c2nonc2N)nc2ccccc21,0%,u,-78*,u,-12%,u
CCC1Oc2ccc(C)cc2N(CC(=O)N(Cc2ccc(C)o2)C2CCCC2)C1=O (centres undefined),14%,u,26,u,22µM*,u
COc1cc(NC(=O)Cn2ncc(Cl)c(Cl)c2=O)c(C)cc1[N+](=O)[O-],-1%,u,-96*,u,13µM*,7.1µM*
NC(=O)N/N=C1\c2ccccc2-c2c(C(N)=O)cccc21,5%,x,53,-23%,-23%,x
Cc1ccc(CN2CCN(CC(=O)Nc3ccc(C)c(C)c3)S2(=O)=O)cc1,x,1%[46.1 µM],+,x,-2%,x
CC(C)C(NS(C)(=O)=O)c1nnc2n1CCN(Cc1cccc3ncccc13)CC2 (centres undefined),x,x,x,x,-8%,x
COc1ccc(-c2cc(=O)oc3cc(O)ccc23)cc1,11%,u,-96*,-2%,-15%,-30%[46.1 µM]
CN=c1sc(C(=O)Nc2cccc(Cl)c2)cc(=O)n1C,1%,u,-66*,-8%,-22%,u
COc1ccc(OC)c(CNC(=O)C(C)n2c(C)c3cnn(-c4ccccc4)c(=O)c3c2C)c1 (centres undefined),x,23%[46.1 µM],-11,x,-23%,24%[46.1 µM]
COc1ccc(CC(=O)Nc2cccc(/C(C)=N/NC(=O)C3(C)CC3(Br)Br)c2)cc1 (centres undefined),x,x,28,10µM*,-21%,x
CC(=O)Nc1n[nH]c(=S)s1,x,3%,-30,9%,5%,u
Cn1cccc1C(=O)N1CCC2(CCCN(Cc3ccccc3)C2)CC1,1%,x,x,x,-13%,x
SMILES,Giardia FBPA inh,Lassa entry inh,HCMV antiviral,HCV inh,FMDV antiviral,MARV entry inh
COc1ccc(N2CCN(c3oc(-c4ccco4)nc3C#N)CC2)cc1,-8%,1%,-26,17%,0%,-9%
COc1ccc(COC(=O)c2ccc(Cl)c(S(=O)(=O)N3CC(C)OC(C)C3)c2)cc1 (centres undefined),x,u,0,14µM*,u,-17%
Cc1ccccc1OCc1nc2ccccc2c(=O)n1/N=C/c1cn[nH]c1-c1ccccc1,-3%,10µM*,-16,u,u,16µM*
CC1CCCCN1C(=O)c1ccc2c(c1)N(Cc1cccc(Cl)c1)C(=O)c1ccccc1S2=O (centres undefined),x,-11%[46.1 µM],-68*,x,6%,x
CN=c1scc(C)n1/N=C/c1ccc(O)cc1,0%,u,82,u,29%,u
Cc1ccnc(NC(=O)c2cc([N+](=O)[O-])cc([N+](=O)[O-])c2)c1,-3%,-1%[46.1 µM],-22,-24%,-12%,5%[46.1 µM]
Cc1nnc(N/N=C/c2cc(C)n(-c3ccc(F)cc3)c2C)n1N,10µM*,7.1µM*,35,u,12%,15µM*
CCNc1ncc2nc(-c3ccc(F)cc3)c(=O)n(Cc3ccc(F)cc3)c2n1,-10%,x,x,x,-9%,x
Nc1nc(COC(=O)c2ccc3c(c2)OCCO3)nc(Nc2ccccc2)n1,x,2%,174,11µM*,u,-9%
COc1cc2sc(-c3ccccc3OC)c(-c3ccc(O)cc3)c2cc1OC,x,x,49,11µM*,-18%,x
COCCNC(=O)Cn1nc(C)c2c(C)n(-c3ccc(C)cc3)nc2c1=O,x,6%[46.1 µM],0,x,0%,x
Cc1cc(C)cc(NC(=O)CCc2c(C)nc3c(c2C)c(=O)n(C)c(=O)n3C)c1,x,u,-10,x,u,3%[46.1 µM]
COc1ccc(-n2c(SCC(=O)NCC3CCCO3)nc3ccccc3c2=O)cc1Cl (centres undefined),x,x,-67*,x,-11%,x
O=C(NCCCCc1ccccc1)c1cccc(NC(=O)C2CCCC2)c1,x,-22%[46.1 µM],-14,8.9µM*,-17%,x
CCCOc1ccc(Br)cc1/C=N/O,4%,-3%,10,10µM*,-8%,u
COc1cc(NC(=O)CSc2ncc(S(=O)(=O)c3ccc(Br)cc3)c(=O)[nH]2)cc(OC)c1,x,x,1,x,u,u
CN1C(=O)NC(=O)/C(=C/c2ccc([N+](=O)[O-])s2)C1=O,u,-10%[46.1 µM],68,13%,u,0%[46.1 µM]
O=C(Cn1c(=O)n2nc(-c3ccccc3)nc2c2ccccc21)Nc1ccccc1C(F)(F)F,x,7%[46.1 µM],24,x,4%,u
COc1ccccc1NC(=O)CSc1nc(-c2ccc(C(C)(C)C)cc2)c(C#N)c(=O)[nH]1,x,2%[46.1 µM],-22,x,-9%,12%[46.1 µM]
NCCC[C@H](N)CC(=O)N[C@H]1CNC(=O)[C@H]([C@H]2C[C@H](O)N=C(N)N2)NC(=O)C(=CNC(N)=O)NC(=O)[C@H](CO)NC(=O)[C@H](CO)NC1=O,x,x,x,x,-14%[16.9 µM],x
C/C(CCc1ccco1)=N\NC(=O)CNc1cccc2ccccc12,20µM*,x,-29,5%,-2%,x
